Screening results from PubChem BioAssay.
DUSP1 inh: blocks human MKP-1 phosphatase activity. P28562. recombinant MKP-1, OMFP hydrolysis fluorescence. inhibition, %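 (compounds tested at a single concentration somewhere between 10 and 100 µM)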. 65,000 compounds, 0.15% hits. AID 374;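 active = inhibition above about 50%, limit read from the data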;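 also: 0% = DMSO max control wells and 100% = wells with enzyme stopped by NaOH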
Target sequence (P28562 whole entry, looked up): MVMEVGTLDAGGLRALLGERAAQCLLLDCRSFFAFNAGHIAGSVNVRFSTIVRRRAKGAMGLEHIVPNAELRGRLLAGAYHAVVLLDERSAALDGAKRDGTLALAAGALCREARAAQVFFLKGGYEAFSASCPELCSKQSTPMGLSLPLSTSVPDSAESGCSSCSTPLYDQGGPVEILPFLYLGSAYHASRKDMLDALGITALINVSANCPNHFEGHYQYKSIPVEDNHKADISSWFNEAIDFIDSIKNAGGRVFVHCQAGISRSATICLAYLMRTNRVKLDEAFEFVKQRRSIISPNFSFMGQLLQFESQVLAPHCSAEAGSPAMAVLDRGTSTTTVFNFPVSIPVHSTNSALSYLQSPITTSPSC
Cdc25B block: human M-phase inducer phosphatase 2 inhibition; P30305; recombinant Cdc25B, OMFP fluorescence Ex485/Em525; inhibition, %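 (compounds tested at 10 µM final in the well)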; 65,000 compounds, 0.1% hits; in the data active = inhibition above about 50%
Htt clearance: mutant huntingtin protein clearance. HeLa Exon1htt(103Q)mCFP, aggregate imaging; zero = plate's median compound well. inhibition, % at 1.5 µM. 47,000 compounds, 0.42% hits;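 active = inhibition of aggregate fluorescence above about 70%, also judged a hit by eye on the cell image, limit read from the data, passing the limit was not always enough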;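 also: cells exposed to compound for three days before fixation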
MMP-13 inhibitor: inhibitors of human MMP13; P45452; MMP-13 fTHP FRET cleavage, Mca fluorescence; inhibition, % at 4 µM; 65,000 compounds, 0.07% hits;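 active = inhibition above the mean of compound-free control plate wells plus 3 SD, cut at about 14% in these data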;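 also: 0% = DMSO wells and 100% = wells with reference MMP-13 inhibitor after basal subtraction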
WNV protease inh: blocks West Nile virus NS2B-NS3 protease activity; P06935; WNV NS2B-NS3 protease, fluorogenic substrate Ex360/Em465; hits give low values; z-score (test concentration not listed); 65,000 compounds, 0.18% hits; AID 577; in the data active = z-score below about -3
Hsp90 inh: displaces geldanamycin probe from tumor Hsp90. P07900. NCI-N417 lysate Hsp90, Cy3B-geldanamycin FP displacement. inhibition, % at 30 µM. 64,000 compounds, 0.35% hits. AID 429;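 active = inhibition above 50%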;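 also: 0% = tracer plus lysate wells and 100% = tracer alone without lysate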
* hit, by the source's call; . = no result shown. Sampled rows, rich in hits. Any-hit rate of the full collection: about 0.89%.

SMILES | DUSP1 inh | Cdc25B block | Htt clearance | MMP-13 inhibitor | WNV protease inh | Hsp90 inh
Cc1nc(N2CCC(C)CC2)c2c(C)c(C(=O)O)sc2n1 | 0 | 9 | 80* | -1 | -0.09 | -4
CC(=O)c1cc(-c2nc3ccccc3n2C)n(C)c1 | 6 | -10 | 71* | 3 | -0.28 | -3
O=C(c1ccco1)N1CCN(c2cc(=O)n(C3CCCCC3)c(=O)[nH]2)CC1 | 1 | 65* | . | 1 | -0.58 | 3
Cc1ccc(NCc2ccccc2O)cc1 | . | . | -5 | . | . | .
CC1CC(C)CN(c2cc(=O)n(Cc3ccc(F)cc3)c(=O)[nH]2)C1 (stereo not given) | . | . | 20 | . | . | .
CCOC(=O)N1CCN(c2c(-c3ccc(C)cc3)c(=O)c2=O)CC1 | 1 | -17 | . | -7 | 1.4 | 1
COc1cc(NS(=O)(=O)CC(C)C)c2ncccc2c1 | . | . | . | . | . | 1
Cc1ccc(O)c(/C=N/NC(=O)C2=NNC(c3ccccc3)(c3ccccc3)C2)c1 | . | . | 71* | . | . | .
CCN(CC)C(=O)c1sc(NC(=O)Cc2cccs2)c(C#N)c1C | -18 | 2 | -32 | 0 | -4.4* | -5
N#CC(Cc1ccc(O)c(O)c1)C(=O)N1CCc2ccccc21 (stereo not given) | . | . | . | . | . | 81*
CCOC(=O)c1ccccc1NC(=O)Cn1cnc2c(cnn2-c2ccc(OC)cc2)c1=O | -18 | -10 | 86* | -1 | -1.6 | -3
O=C(CCCC(=O)N1CCc2ccccc21)N1CCc2ccccc21 | 3 | 3 | . | -3 | -0.91 | -7
CC(C)(C)c1ccc(S(=O)(=O)/C=C/C#N)cc1 | . | . | . | . | . | -1
Oc1cc2c(cc1O)C(c1ccccc1)CNCC2 (stereo not given) | . | . | . | . | . | 64*
COc1ccc(-c2ccc(N)[n+](CCCC(=O)O)n2)cc1 | . | . | . | . | . | 2
COc1ccc(C(c2nnnn2C2CCCC2)N2CCc3ccccc3C2)cc1OC (stereo not given) | 26 | -13 | . | 1 | -0.87 | -4
COc1ccc(OC)c(S(=O)(=O)Nc2ccc(O)c3ccccc23)c1 | 13 | -2 | 44 | 4 | -0.61 | 16
COC(=O)c1cc(CN2CCN(c3ccccc3C)CC2)ccc1O | . | . | -58 | . | . | .
Cc1nc(-c2c(-c3ccc(O)cc3O)noc2C(F)(F)F)cs1 | -18 | -16 | . | -2 | -1.2 | 74*
O=C1O/C(=C/Br)CCC1c1cccc2ccccc12 (stereo not given) | . | . | . | . | . | -2
CCOC(=O)c1c(NC(=O)CSc2nc3c(c(=O)n(C)c(=O)n3C)n2CC)sc(C)c1C | 24 | -15 | . | -8 | -1.1 | -3
OC[C@H]1O[C@@H](n2cnc3cncnc32)[C@H](O)[C@@H]1O | . | . | . | . | . | 1
COc1ccc(N(C(=O)Cc2cccs2)C(C(=O)NC2CCCCC2)c2cccn2C)cc1OC (stereo not given) | . | . | 94* | . | . | .
O=c1ccc2c(OCCCCc3ccccc3)c3ccoc3cc2o1 | . | . | . | . | . | -3
COc1cccc2cc(-c3csc(CCn4nc(C)cc4C)n3)c(=O)oc12 | 23 | -10 | . | -8 | -4.6* | -10
SMILES | DUSP1 inh | Cdc25B block | Htt clearance | MMP-13 inhibitor | WNV protease inh | Hsp90 inh
Nc1ccc2ncccc2c1 | -21 | 3 | 53 | -6 | -0.61 | 70*
CC(C)(C)c1cc(C(=O)O)c(CN2CCCCC2)o1 | -16 | 79* | -8 | 7 | -1.1 | 0
Nc1ccc2ncccc2c1N | -19 | 9 | . | -1 | 0.92 | 101*
COc1ccccc1C1NC(=O)NC(C)=C1C(=O)Nc1cccc(C)c1C (stereo not given) | 10 | -4 | . | 0 | -0.66 | 1
CC(C)(C)C(=O)c1sc(Nc2ccccc2)nc1N | 85* | -13 | 36 | 6 | -0.39 | -2
CC(=O)OCCNC(=O)c1cc2ccccc2oc1=O | -7 | 2 | -39 | -15 | 0.88 | -5
Cn1cccc1C(C(=O)NC1CCCCC1)N(C(=O)Cc1cccs1)c1ccc2c(c1)OCCO2 (stereo not given) | 9 | -3 | . | -2 | -0.71 | 0
COc1ccc(OC)c(NC(=O)CSC2=C(C#N)C(c3ccco3)C3=C(CCCC3=O)N2)c1 (stereo not given) | -18 | 12 | . | -6 | -1.1 | -4
Cn1cnnc1SCC(=O)c1ccc2c(c1)CCCC2 | 1 | -13 | . | 2 | -0.84 | 54*
CCOC(=O)CSc1nnnn1-c1cc(OC)c(Cl)cc1OC | 6 | 51* | 7 | -6 | -0.99 | 0
COC(=O)c1ccc(CSc2nnc(SCc3ccc(C(=O)OC)o3)s2)o1 | 15 | 3 | 38 | -1 | -3.5* | -7
NC(=S)c1ccc[n+]([C@@H]2O[C@@H](COP(=O)([O-])OP(=O)(O)OC[C@H]3O[C@@H](n4cnc5c(N)ncnc54)C(OP(=O)(O)O)[C@H]3O)C(O)C2O)c1 (stereo not given in full) | . | . | . | . | . | 0
O=C(O)[C@@H]1C[C@H](C(=O)O)N1 | . | . | . | . | . | 0
C=CCn1c(SCC(=O)OC)nc2sc3c(c2c1=O)CCN(C)C3 | -12 | -27 | 35 | -26 | -7.4* | -9
CCNC(=O)[C@H]1O[C@@H](n2cnc3c(N)nc(NCCc4ccc(CCC(=O)O)cc4)nc32)C(O)[C@H]1O (stereo not given in full) | . | . | . | . | . | 4
O=C1C(SCCO)=C(SCCO)C(=O)c2ccccc21 | . | . | . | . | . | 89*
S=c1[nH]nc(-c2ccc(Br)cc2)n1Cc1ccco1 | 3 | 9 | 72* | -15 | 0.27 | 1
NC(N)=NCCCCN=C(N)N | . | . | . | . | . | 1
O=C(O)CCC(=O)N1CCCC1C(=O)O (stereo not given) | . | . | . | . | . | 2
CN1C2CCC1CC(NC(=O)c1nn(C)c3ccccc13)C2 (stereo not given) | . | . | . | . | . | -2
O=c1c(O)c(-c2ccc(O)c(O)c2)oc2cc(O)cc(O)c12 | . | . | . | . | . | 103*
CCc1ccc(N=c2c([N+](=O)[O-])nn(-c3ccccc3)n2O)cc1 | . | . | 71* | . | . | .
Cc1cc(N2CCC(C(=O)NC3CCCCC3)CC2)nc(-c2ccccc2)n1 | 9 | -1 | . | -1 | -4.8* | -1
Cc1ccc(NC(=O)C2CCN(S(=O)(=O)c3cccc4nonc34)CC2)nc1 | 2 | -17 | 25 | 1 | -4.8* | -4
CCC(C(=O)Nc1cc(C)nn1-c1nc(C)cc(C)n1)c1ccccc1 (stereo not given) | 33 | 66* | . | 3 | -0.09 | -1
SMILES | DUSP1 inh | Cdc25B block | Htt clearance | MMP-13 inhibitor | WNV protease inh | Hsp90 inh
[O-]/[N+](=C\c1ccncc1)c1ccc(Br)cc1 | 57* | -21 | . | . | -0.44 | .
Cn1c(=O)cc(SCC(=O)N2CCN(Cc3ccc4c(c3)OCO4)CC2)c2ccccc21 | 40 | -9 | 60 | -2 | 1.4 | 1
CCOC(=O)N1CCN(S(=O)(=O)c2ccc3c(c2)OCC(=O)N3)CC1 | 1 | -12 | 71* | -6 | 0.69 | -3
O=C(CSc1n[nH]c(=O)n1C1CC1)Nc1cc(Cl)ccc1Oc1ccccc1 | 1 | -1 | 84* | -1 | -0.78 | 1
O=C(O)CCC/C=C\C[C@@H]1[C@@H](/C=C/[C@H](O)C2Cc3ccccc3C2)[C@@H](F)C[C@@H]1O | . | . | . | . | . | 0
COc1ccc(OC)c(S(=O)(=O)Nc2ccc(O)c(Sc3ncn[nH]3)c2)c1 | 9 | -4 | 86* | 3 | 0.64 | 2
O=[N+]([O-])c1ccc(-c2nc(-c3ccc(F)cc3)c(-c3ccncc3)[nH]2)cc1 | . | . | . | . | . | 3
Cc1ccc(OCC(O)C(C)NC(C)C)c2c1CCC2 (stereo not given) | . | . | . | . | . | -1
